Screening data (PubChem BioAssay)
Tau fluor cs = counter-screen for tau fibril formation inhibitors; 0.93% of 280,000 active; AID 1463; Potency, µM (top dose mostly 57.7 µM); tau K18 P301L Alexa594 fluorescence, heparin fibrillization; note: nearly all actives have a fitted effect of over 55% in size
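Human K18 P301L tau (15 uM unlabeled plus 0.24 uM Alexa 594-labeled, final) in 100 mM sodium acetate pH 7 was mixed with compound and 20 uM heparin and incubated 6 hr at 37 C.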
G9a inh = inhibitors of human histone lysine methyltransferase G9a; 8.8% of 350,000 active; Q96KQ7; Potency, µM (highest dose often 102 µM), actives largely listed as inhibitors; G9a H3K9 monomethylation, AlphaScreen, 2 h; note: nearly all actives have a fitted effect of over 75% in size
Target sequence (Q96KQ7 913-1193 limits assumed): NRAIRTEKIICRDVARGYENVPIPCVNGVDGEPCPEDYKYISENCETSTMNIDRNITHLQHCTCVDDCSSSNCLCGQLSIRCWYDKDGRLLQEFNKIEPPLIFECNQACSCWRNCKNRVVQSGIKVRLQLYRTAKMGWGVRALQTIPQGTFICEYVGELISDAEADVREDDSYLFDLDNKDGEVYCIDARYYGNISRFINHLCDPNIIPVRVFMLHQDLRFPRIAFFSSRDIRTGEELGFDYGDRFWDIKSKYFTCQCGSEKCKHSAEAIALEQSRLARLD
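Methyltransferase reactions run at room temperature for 2 h (20 nM enzyme, 500 nM biotin-H3K9 peptide, 20 uM SAM) after a 15 min compound preincubation; product detected by AlphaScreen beads and anti-H3K9me1 antibody.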
Coupling enz = counter-screen for Giardia aldolase inhibitors: coupling enzyme system; coupling enzyme system counterscreen, AmpLite Red fluorescence; 0.67% of 290,000 active; activity change, negative = inhibition, % at 58.2 µM, hits read low; in the data active = activity change below about -30%
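First, compound is pin-transferred into glyceraldehyde-3-phosphate coupling-enzyme reagent at 57.5 uM final and held 10 min at RT. Next, substrate, coupling system and AmpLite Red are added. After 20 min RT, fluorescence (525/598 nm) is read.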
Tau fibril FP = inhibitors of human tau fibril formation; Potency, µM (series often up to 57.7 µM), most hits filed as inhibitors; K18 P301L tau heparin fibrillization, Alexa594 FP, 6 h; 0.39% of 280,000 active; note: nearly all actives have a fitted effect of over 55% in size
Target sequence (P10636 561-689 P618L limits assumed): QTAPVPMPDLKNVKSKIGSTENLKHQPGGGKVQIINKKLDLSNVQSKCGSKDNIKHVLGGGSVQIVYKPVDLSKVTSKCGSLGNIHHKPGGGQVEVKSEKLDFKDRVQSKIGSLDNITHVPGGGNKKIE
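Quantitative HTS format: compounds meet 15 uM recombinant K18 P301L tau and Alexa 594-tau tracer in 100 mM sodium acetate pH 7; 20 uM heparin triggers fibrillization at 37 C over 6 hr; FP gives the signal.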
Sfp PPTase inh = Sfp phosphopantetheinyl transferase inhibition; Biochemical Sfp PPTase activity, qHTS; Potency, µM, usual class: inhibitors; 3.5% of 310,000 active;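 note: the enzyme is Sfp with the accession as filed and its product quenches rhodamine fluorescence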
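Step 1, compound plus 15 nM Sfp-PPTase, 15 min, room temperature. Step 2, add rhodamine-CoA (5 uM) and BHQ-2-YbbR (12.5 uM). Step 3, read 525/598 nm fluorescence at 0 and 30 min.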
Tau fibril ThT = blocks human tau fibril formation measured by thioflavin T. P10636. recombinant tau K18 P301L (four-repeat tau fragment), heparin-induced fibrillization, ThT fluorescence. Potency, µM (series often up to 57.4 µM), most hits filed as inhibitors. 2.1% of 270,000 active. AID 1460; note: nearly all actives have a fitted effect of over 55% in size
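Aggregation was driven by heparin (20 uM final) acting on recombinant tau […] bearing P301L in 100 mM sodium acetate pH 7; fibrils were detected with Thioflavin T.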
Numbers stand for hits; . = inactive; ? = inconclusive; / = no result shown; [ ] = dose if it differs, or a comment. Sampled rows, rich in hits. Any-hit rate of the full collection: about 11%. Unless noted, calls come from the whole dose curve; as a rule, active = well fitted curve in the direction sought with a large enough effect; inconclusive = small, poorly fitted or top-dose-only effect, or another doubt; inactive = no such curve, though single readings can be large; an effect the other way counts as inactive or inconclusive.

SMILES | Tau fluor cs | G9a inh | Coupling enz | Tau fibril FP | Sfp PPTase inh | Tau fibril ThT
CC(=O)N1CCN(c2ccc(NC(=S)NC(=O)COc3ccc(C(C)(C)C)cc3)cc2)CC1 | . | ? | . | . | ? | 4µM
Cc1cnc(CNc2cc(-c3ccc4c(c3)OCO4)ncn2)cn1 | / | ? | . | / | . | /
Cc1[nH]nc2c1C1(C(=O)N(Cc3ccc(Cl)cc3)c3ccccc31)C(C#N)=C(N)O2 (centres undefined) | . | 50.1µM | . | . | . | .
Cc1c(Cl)cccc1NC(=O)Cn1nnc2sc3c(c2c1=O)CCCC3 | . | . | / | ? | / | .
O=C(Nc1cc(Cl)ccc1Cl)c1cc(S(=O)(=O)N2CCc3ccccc3C2)ccc1F | . | . | / | . | / | .
Cc1ccc(C(=O)N/N=C\c2ccc(-c3ccc(Cl)c(Cl)c3)o2)cn1 | . | . | . | . | . | .
O=[N+]([O-])c1ccccc1/C=C/C=N/n1c(-c2ccccc2)n[nH]c1=S | ? | 3.16µM | . | . | . | ?
COc1ccc(Nc2ccc(C(=O)O)cc2[N+](=O)[O-])cc1 | . | . | . | . | . | ?
Cc1nc(N2CCOCC2)c2nc(-c3ccccc3)n(CC(C)(C)CN(C)C)c2n1 | . | / | . | . | . | .
Cc1ccc(S(=O)(=O)N(Cc2ccccc2)c2ccccc2C(=O)Nc2ccccc2C(=O)NCc2ccco2)cc1 | . | . | . | ? | . | .
Cc1ccc(N2CC(=O)Nc3c(oc4nc(-c5ccccc5)cc(C)c34)C2=O)cc1 | / | . | . | / | . | /
O=C1C2C3C=CC(C2C(=O)N1CCO)C1C(=O)N(CCO)C(=O)C31 (centres undefined) | / | . | . | / | . | /
CCCCn1c(N)c(N(CC(C)C)C(=O)CSCC(=O)Nc2cccc(C)c2)c(=O)[nH]c1=O | / | . | / | / | / | /
CCC(=O)n1nc(-c2ccco2)nc1SCc1ccccc1 | . | ? | . | . | 45µM | ?
COc1cc2c(cc1OC)C(c1ccccc1[N+](=O)[O-])N(C(C)=O)CC2 (centres undefined) | / | .[0.501 µM] | . | / | 44.7µM | /
CC(=O)N1CCC2(CC1)CCN(c1ccc(-c3ccccc3)cc1)CC2 | / | .[12.7 µM] | . | / | 56.2µM | /
COc1ccc2oc(=O)cc(CN3CCN(C(=O)c4ccccc4)CC3)c2c1 | . | ? | / | . | / | .
O=C(Nc1ccccc1C(=O)O)c1cccc(NC(=O)c2ccc(Br)o2)c1 | . | 18µM | . | . | . | .
Cc1ccc2nc(NCc3ccccc3)c(C#N)cc2c1 | / | . | . | / | 79.4µM | /
Cc1ccc(C)c(NC(=O)C2CCCN(c3nc4ccccc4s3)C2)c1 (centres undefined) | . | . | / | . | / | .
C=CCn1c(N)c(C(=O)NCC2CCCO2)c2nc3ccccc3nc21 (centres undefined) | . | . | -56 | . | ? | .
COc1ccc([C@H]2Oc3cc(O)cc(O)c3C(=O)C2[C@@H]2C(=O)c3c(O)cc(O)cc3O[C@@H]2c2ccc(OC)cc2)cc1 (some centres undefined) | . | . | . | 18µM | . | ?
CN(C)CCNCc1ccc(OC2CCCC2)cc1 | . | 79.4µM | . | . | . | .
CCOc1ccc(N2C(=O)C(Cl)=C(Nc3ccccc3O)C2=O)cc1 | ? | 7.9µM | . | ? | 40µM | 10µM
COc1ccc(-c2c3c(=O)n(C)c(=O)n(C)c3cn2-c2cc(OC)ccc2OC)cc1 | . | 45µM | . | . | . | .
SMILES | Tau fluor cs | G9a inh | Coupling enz | Tau fibril FP | Sfp PPTase inh | Tau fibril ThT
CCN1/C(=C2\OC(=S)N(C)C2=O)C=Cc2ccccc21 | . | . | . | . | . | ?
CCCN(CC(=O)Nc1ccc(F)c(F)c1F)C(=O)C1=COCCO1 | / | 56µM | / | / | / | /
O=C(C[n+]1ccccc1)Nc1ccccc1[N+](=O)[O-] | / | / | . | / | . | /
COc1cc(NC(=O)CSc2ncc(S(=O)(=O)c3ccc(Br)cc3)c(=O)[nH]2)cc(OC)c1 | . | . | / | ? | / | .
CCOc1ccc(CN2CCNC(=O)C2CC(=O)NCc2csc(C)n2)cc1 (centres undefined) | / | / | . | / | . | /
O=C(NCc1cccc(Cl)c1)c1ccc(NC(=O)N2CC3CCCN3c3ccccc32)cc1 (centres undefined) | . | 10µM | / | . | / | .
COc1ccc(OC)c(CN2CCC(C(=O)N(C)CCc3ccc(OC)c(OC)c3)CC2)c1 | . | / | . | . | ? | .
COc1cc(CN2CCC(C(=O)NC3CCCC3)CC2)cc(OC)c1O | . | 8.9µM | . | . | ? | .
CN(C)c1ccc(NC(=O)c2cnsn2)cc1 | . | 50µM | . | . | . | 10µM
Cc1onc(-c2ccccc2)c1C(=O)Nc1sc2c(c1C#N)CCC2 | . | ? | . | . | . | ?
O=C(O)c1ccc(Cl)c(S(=O)(=O)Nc2ccc(OCc3ccccc3)cc2)c1 | / | 40µM | . | / | . | /
O=C1C(NS(=O)(=O)c2ccc(Cl)cc2)=C(N2CCCCC2)C(=O)c2ccccc21 | ? | 10µM | -34 | ? | . | 16µM
COc1cc(C2NC(=S)NC3=C2CCc2ccccc23)cc(OC)c1OC (centres undefined) | . | 10µM | . | . | . | .
Cc1ccc(S(=O)(=O)CC(=O)Nc2nc3ccccc3s2)cc1 | / | . | . | / | . | /
COC(=O)C/C=C\[C@@H](C)[C@@H](/C=N\OC[C@@H](C)[C@H](OCc1ccccc1)C(C)C)OC | .[11.6 µM] | / | . | .[11.6 µM] | . | .[11.5 µM]
CC(=O)n1nc(-c2ccco2)nc1N | . | . | . | . | . | .
CCc1ccccc1NC(=O)COC(=O)c1cn(CC)c2nc(C)ccc2c1=O | . | . | / | . | / | .
CC1CCCN(S(=O)(=O)c2ccc(NC(=O)CNC3CCCC3)cc2)C1 (centres undefined) | / | 40µM | . | / | . | /
Cc1cccc(NC(=S)Nc2ccc(N3CCOCC3)cc2)c1C | . | 39.8µM | . | . | . | .
CCOC(=O)c1ccc(NC(=O)CC2C(=O)OCCN2CC)cc1 (centres undefined) | . | 6.31µM | . | . | . | ?
O=C(OCC(=O)c1ccc(Cl)s1)c1cnccn1 | / | 35µM | . | / | . | /
COc1cc(NC(=O)CC2C(=O)N(c3cccc(C)c3)C(=O)N2Cc2cccs2)cc(OC)c1 (centres undefined) | ? | ? | / | ? | / | .
O=C(Cc1coc2cc3c(cc12)CCC3)OCc1cc(=O)n2c(n1)sc1ccccc12 | . | .[12.7 µM] | . | . | 40µM | .
O=S(=O)(c1ccc(F)cc1)N1CCN(CC(O)COCC2CCCO2)CC1 (centres undefined) | / | 15.8µM | / | / | / | /
Cc1ccc(-c2noc(C3CCCN(C(=O)c4ccccc4)C3)n2)o1 (centres undefined) | . | ? | . | . | . | ?
O=C(CC1Sc2ncnn2C1=O)Nc1ccccc1 (centres undefined) | . | 1µM | . | . | ? | ?
CCOC(=O)c1c(C)oc2c1c(C(c1ccccc1)N1CCOCC1)c(O)c1ccccc12 (centres undefined) | . | ? | -42 | . | . | .
Cc1ccc2cc(CN(Cc3ccc4c(c3)OCO4)Cc3nnnn3Cc3ccco3)c(=O)[nH]c2c1C | . | 11µM | . | . | 22µM | .
